Data on four compounds can be found in PubChem BioAssay (EPA / NIEHS).

Read-out in assay [1]: Protein phosphatase 2A (PPP2R4), PTPA (gene 5524)
As to the kind of experiment: LTEA_HepaRG_PPP2R4: Life Technologies and Expression Analysis (LTEA) Assay for Protein phosphatase 2A (PPP2R4) using HepaRG (AID 2283522). Particulars: mRNA level, 48 h; actives raise or lower the signal. The method, boiled down:
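HepaRG, 48 h exposure, 8-pt half-log series from 100 uM, 0.5% DMSO vehicle, duplicates. Readout: PPP2R4 mRNA, Fluidigm qRT-PCR, housekeeping-normalized. Bidirectional curve fit vs DMSO baseline.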

Read-out in assay [2]: Phosphatase and tensin (PTEN), PTEN (gene 5728)
As to the kind of experiment: LTEA_HepaRG_PTEN: Life Technologies and Expression Analysis (LTEA) Assay for Phosphatase and tensin (PTEN) using HepaRG (AID 2283523). Particulars: mRNA level, 48 h; actives raise or lower the signal. The method, boiled down: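 Expression of PTEN is quantified in the human liver line HepaRG following two days of dosing (top concentration 100 uM, half-log dilutions, 0.5% DMSO). Values derive from bidirectional curve fitting relative to DMSO controls.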

Read-out in assay [3]: solute carrier (SLC22A1), SLC22A1 (gene 6580)
The assay is described as follows: LTEA_HepaRG_SLC22A1: Life Technologies and Expression Analysis (LTEA) Assay for solute carrier (SLC22A1) using HepaRG (AID 2283524). Particulars: mRNA level, 48 h; actives raise or lower the signal. In a few lines:
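Transcript induction or suppression of SLC22A1 in human HepaRG cultures is scored after 48 h chemical treatment, with DMSO (0.5%) as baseline for bidirectional fitting. Concentrations span eight half-log points topping at 100 uM.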

Read-out in assay [4]: Pyruvate Dehydrogenase Kinase 4 (PDK4), PDK4 (gene 5166)
As to the kind of experiment: LTEA_HepaRG_PDK4: Life Technologies and Expression Analysis (LTEA) Assay for Pyruvate Dehydrogenase Kinase 4 (PDK4) using HepaRG (AID 2283525). Particulars: mRNA level, 48 h; actives raise or lower the signal. In a few lines: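 Eight-point, half-log concentration series (max 100 uM, 0.5% DMSO) applied to differentiated HepaRG cells for 48 h in duplicate. Endpoint: PDK4 mRNA induction or repression by qRT-PCR against DMSO baseline.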

Read-out in assay [5]: NAD(P)H dehydrogenase [quinone] 1 (NQO1), NQO1 (gene 1728)
The assay is described as follows: LTEA_HepaRG_NQO1: Life Technologies and Expression Analysis (LTEA) Assay for NAD(P)H dehydrogenase [quinone] 1 (NQO1) using HepaRG (AID 2283526). Particulars: mRNA level, 48 h; actives raise or lower the signal. In a few lines:
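qRT-PCR read-out (Fluidigm TaqMan), normalized to three housekeeping genes, after 48 h chemical exposure of HepaRG cells. Concentrations: eight points, top 100 uM, half-log steps, 0.5% DMSO vehicle. Gain or loss of signal fitted relative to DMSO.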

Read-out in assay [6]: Nuclear factor erythroid 2-related factor 2 (Homo sapiens) (UniProt Q16236)
The assay is described as follows: LTEA_HepaRG_NFE2L2: Life Technologies and Expression Analysis (LTEA) Assay for Nuclear factor erythroid 2-related factor 2 (NFE2L2) Transcription Factor using HepaRG (AID 2283527). Particulars: mRNA level, 48 h; actives raise or lower the signal. In a few lines: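 Human liver HepaRG line treated in duplicate for 48 h with an eight-point series topping at 100 uM. Gene expression of NFE2L2 by qRT-PCR, bidirectionally fitted against the vehicle control.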

Read-out in assay [7]: succinate dehydrogenase complex iron sulfur subunit B (SDHB), SDHB (gene 6390)
The assay is described as follows: LTEA_HepaRG_SDHB: Life Technologies and Expression Analysis (LTEA) Assay for succinate dehydrogenase complex iron sulfur subunit B (SDHB) using HepaRG (AID 2283528). Particulars: mRNA level, 48 h; actives raise or lower the signal. The method, boiled down:
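HepaRG, 48 h exposure, 8-pt half-log series from 100 uM in 0.5% DMSO, duplicates. Readout: SDHB mRNA by Fluidigm qRT-PCR vs housekeeping genes; bidirectional fit relative to DMSO.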

Read-out in assay [8]: Signal transducer and activator of transcription 3 (Homo sapiens) (UniProt P40763)
As to the kind of experiment: LTEA_HepaRG_STAT3: Life Technologies and Expression Analysis (LTEA) Assay for Signal transducer and activator of transcription (STAT3) using HepaRG (AID 2283529). Particulars: mRNA level, 48 h; actives raise or lower the signal. The method, boiled down:
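In this transcriptional endpoint, HepaRG cultures receive test chemicals at up to 100 uM for 48 h, tested in duplicate. STAT3 mRNA is normalized to ACTB, GAPDH and POLR2A.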

Read-out in assay [9]: solute carrier (SLCO1B1), SLCO1B1 (gene 10599)
As to the kind of experiment: LTEA_HepaRG_SLCO1B1: Life Technologies and Expression Analysis (LTEA) Assay for solute carrier (SLCO1B1) using HepaRG (AID 2283530). Particulars: mRNA level, 48 h; actives raise or lower the signal. In a few lines: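 SLCO1B1 transcript levels were quantified by TaqMan qRT-PCR using three housekeeping genes for normalization. This followed 48 h chemical exposure (100 uM top, half-log, 8 points, 0.5% DMSO) of HepaRG liver cells, with gain or loss fitted relative to DMSO.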

Read-out in assay [10]: sulfotransferase 2A1 (SULT2A1), SULT2A1 (gene 6822)
As to the kind of experiment: LTEA_HepaRG_SULT2A1: Life Technologies and Expression Analysis (LTEA) Assay for sulfotransferase 2A1 (SULT2A1) using HepaRG (AID 2283531). Particulars: mRNA level, 48 h; actives raise or lower the signal. In a few lines: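 Expression change of SULT2A1, by qRT-PCR with three housekeeping-gene normalization, was scored bidirectionally versus DMSO. Cells: differentiated HepaRG, dosed in duplicate for 48 h across 8 points, highest 100 µM, half-log dilution, 0.5% DMSO.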

Read-out in assay [11]: Transforming Growth Factor (TGFA), TGFA (gene 7039)
As to the kind of experiment: LTEA_HepaRG_TGFA: Life Technologies and Expression Analysis (LTEA) Assay for Transforming Growth Factor (TGFA) using HepaRG (AID 2283532). Particulars: mRNA level, 48 h; actives raise or lower the signal. The method, boiled down:
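Gene expression of TGFA was quantified by qRT-PCR after human HepaRG cells were treated for 48 h with test chemicals (eight concentrations, highest 100 uM, 0.5% DMSO). Activity in either direction was fitted relative to DMSO.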

Read-out in assay [12]: Transforming Growth Factor (TGFB1), TGFB1 (gene 7040)
The assay is described as follows: LTEA_HepaRG_TGFB1: Life Technologies and Expression Analysis (LTEA) Assay for Transforming Growth Factor (TGFB1) Transporter using HepaRG (AID 2283533). Particulars: mRNA level, 48 h; actives raise or lower the signal. In a few lines: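 TGFB1 transcript measured by qRT-PCR with normalisation to three housekeeping genes (ACTB, GAPDH, POLR2A); human HepaRG line treated in duplicate for 48 hr with an 8-point series topping at 100 uM, 0.5% DMSO vehicle, bidirectionally fitted.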

Read-out in the next assay: TIMP1, TIMP1 (gene 7076)
As to the kind of experiment: LTEA_HepaRG_TIMP1: Life Technologies and Expression Analysis (LTEA) Assay for TIMP1 using HepaRG (AID 2283534). Particulars: mRNA level, 48 h; actives raise or lower the signal. In a few lines: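 Bidirectional change in TIMP1 transcript versus 0.5% DMSO, measured by TaqMan qRT-PCR with three housekeeping genes for normalization. HepaRG human liver cells dosed 48 h in duplicate, top concentration 100 uM with half-log dilutions.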

Read-out in assay [13]: Tumor necrosis factor receptor 1 (TNFRSF1A), TNFRSF1A (gene 7132)
As to the kind of experiment: LTEA_HepaRG_TNFRSF1A: Life Technologies and Expression Analysis (LTEA) Assay for Tumor necrosis factor receptor 1 (TNFRSF1A) using HepaRG (AID 2283535). Particulars: mRNA level, 48 h; actives raise or lower the signal. The method, boiled down:
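mRNA measured by qRT-PCR (TaqMan, Fluidigm arrays) against ACTB/GAPDH/POLR2A housekeepers after 48 h chemical exposure of HepaRG cells. Top concentration 100 uM, half-log 8-point series, duplicates; vehicle 0.5% DMSO, both fit directions.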

Read-out in assay [14]: Thyroid Hormone Responsive (THRSP), THRSP (gene 7069)
The assay is described as follows: LTEA_HepaRG_THRSP: Life Technologies and Expression Analysis (LTEA) Assay for Thyroid Hormone Responsive (THRSP) using HepaRG (AID 2283536). Particulars: mRNA level, 48 h; actives raise or lower the signal. In a few lines: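 Cell model: human HepaRG, approx. 100,000 cells/well, 0.5% DMSO vehicle. Exposure lasts 48 h; phenobarbital 1 mM serves as induction positive control. Gene expression is measured by qRT-PCR against three endogenous control genes.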

Read-out in assay [15]: UDP glucuronosyltransferase (UGT1A1), UGT1A1 (gene 54658)
The assay is described as follows: LTEA_HepaRG_UGT1A1: Life Technologies and Expression Analysis (LTEA) Assay for UDP glucuronosyltransferase (UGT1A1) using HepaRG (AID 2283538). Particulars: mRNA level, 48 h; actives raise or lower the signal. In a few lines:
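HepaRG, 48 h chemical exposure (top 100 uM, half-log 8-pt, 0.5% DMSO vehicle), duplicate wells; qRT-PCR (TaqMan, Fluidigm array) for UGT1A1 mRNA, housekeeping-normalized; bidirectional curve fit vs DMSO baseline.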

Read-out in assay [16]: UDP glucuronosyltransferase (UGT1A6), UGT1A6 (gene 54578)
The assay is described as follows: LTEA_HepaRG_UGT1A6: Life Technologies and Expression Analysis (LTEA) Assay for UDP glucuronosyltransferase (UGT1A6) using HepaRG (AID 2283539). Particulars: mRNA level, 48 h; actives raise or lower the signal. The method, boiled down: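 Expression was quantified by TaqMan qRT-PCR on Fluidigm arrays with ACTB/GAPDH/POLR2A normalization and bidirectional fitting against 0.5% DMSO. HepaRG cells (~100,000/well) were treated in duplicate for 48 h at eight half-log concentrations up to 100 uM in serum-free induction medium.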

Read-out in assay [17]: X-box binding protein 1 (XBP1), XBP1 (gene 7494)
The assay is described as follows: LTEA_HepaRG_XBP1: Life Technologies and Expression Analysis (LTEA) Assay for X-box binding protein 1 (XBP1) using HepaRG (AID 2283540). Particulars: mRNA level, 48 h; actives raise or lower the signal. The method, boiled down: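 XBP1 transcript by qRT-PCR (housekeeping-normalized: ACTB, GAPDH, POLR2A) after 48 h chemical treatment of HepaRG cells, 8-point half-log series topping at 100 uM, vehicle 0.5% DMSO. Gain and loss of signal fitted relative to DMSO.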

A short description of assay [18]: LTEA_HepaRG_LDH_cytotoxicity: Cytotoxicity Assessment in the Life Technologies and Expression Analysis (LTEA) Assay (AID 2283563; active = hit-call score of the fitted dose curve at least 0.9, where 1 is the maximum). The method, boiled down: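 LDH release into culture medium read after 48 h chemical treatment of HepaRG cells. Duplicate wells, eight-point half-log series topping at 100 uM, 0.5% DMSO vehicle and baseline.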

The source made the active and inactive calls. Rule for the calls, unless noted: active = hit-call score of the fitted dose curve at least 0.9, where 1 is the maximum; inactive = score below 0.9.

Chain of Signal transducer and activator of transcription 3 (Homo sapiens) (P40763 whole entry, looked up): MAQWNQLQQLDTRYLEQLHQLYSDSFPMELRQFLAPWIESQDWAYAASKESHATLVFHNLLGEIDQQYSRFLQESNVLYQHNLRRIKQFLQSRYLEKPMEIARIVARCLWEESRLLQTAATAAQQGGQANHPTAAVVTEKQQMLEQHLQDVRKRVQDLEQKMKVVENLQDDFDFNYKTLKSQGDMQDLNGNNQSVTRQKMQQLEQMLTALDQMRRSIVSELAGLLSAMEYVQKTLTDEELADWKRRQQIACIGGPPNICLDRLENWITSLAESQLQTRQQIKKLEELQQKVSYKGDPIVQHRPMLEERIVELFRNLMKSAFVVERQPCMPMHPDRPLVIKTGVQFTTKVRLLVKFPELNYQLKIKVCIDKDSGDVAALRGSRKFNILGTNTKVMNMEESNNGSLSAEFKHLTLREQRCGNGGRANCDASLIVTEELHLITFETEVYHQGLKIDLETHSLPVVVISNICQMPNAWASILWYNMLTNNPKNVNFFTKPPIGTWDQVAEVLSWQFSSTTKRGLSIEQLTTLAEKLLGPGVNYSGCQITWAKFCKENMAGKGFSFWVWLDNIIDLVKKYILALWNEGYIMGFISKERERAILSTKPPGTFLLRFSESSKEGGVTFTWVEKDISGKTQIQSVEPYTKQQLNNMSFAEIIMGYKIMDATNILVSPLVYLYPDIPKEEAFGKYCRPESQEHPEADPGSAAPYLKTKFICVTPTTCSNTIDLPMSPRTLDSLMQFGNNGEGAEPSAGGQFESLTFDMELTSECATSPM
Chain of Nuclear factor erythroid 2-related factor 2 (Homo sapiens) (Q16236 whole entry, looked up): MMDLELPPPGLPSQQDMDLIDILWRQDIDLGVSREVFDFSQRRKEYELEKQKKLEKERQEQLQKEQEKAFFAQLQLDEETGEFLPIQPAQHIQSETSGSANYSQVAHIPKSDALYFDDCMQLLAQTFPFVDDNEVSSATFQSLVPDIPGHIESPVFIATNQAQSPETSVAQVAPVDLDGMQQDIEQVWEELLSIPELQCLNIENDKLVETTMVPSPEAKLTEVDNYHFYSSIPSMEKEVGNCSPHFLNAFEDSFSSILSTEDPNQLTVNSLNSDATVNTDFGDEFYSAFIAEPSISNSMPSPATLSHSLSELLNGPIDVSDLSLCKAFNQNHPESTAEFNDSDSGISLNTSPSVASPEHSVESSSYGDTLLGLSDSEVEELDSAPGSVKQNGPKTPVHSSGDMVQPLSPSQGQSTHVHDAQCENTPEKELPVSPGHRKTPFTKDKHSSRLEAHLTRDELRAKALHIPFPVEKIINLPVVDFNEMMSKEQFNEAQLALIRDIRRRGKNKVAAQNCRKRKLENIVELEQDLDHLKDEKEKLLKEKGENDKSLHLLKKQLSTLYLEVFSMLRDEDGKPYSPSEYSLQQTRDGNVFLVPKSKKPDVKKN

Turning to `CCCCN(CC)c1c([N+](=O)[O-])cc(C(F)(F)F)cc1[N+](=O)[O-]`, the call in assay [1], in assay [2], in [3], in [4], in assay [5] and in assay [6] was inactive. The compound was classed as inactive in [7], in [8], in assay [9], in assay [10], in assay [11] and in [12]. Further, the outcome was “inactive” with TIMP1, TIMP1 (gene 7076); “inactive” in [13]; “inactive” in assay [14]; “inactive” in assay [16]; “inactive” in assay [17]; “inactive” in assay [18]. Also, the concentration at half-maximal activity (AC50) – broadly, the concentration giving half of the maximal activity seen – in [15] was 32.2 µM (active).
With `CCOC(=O)CC(SP(=O)(OC)OC)C(=O)OCC` (stereo not given), the call in assay [1], in assay [2], in assay [3], in [5], in assay [6] and in [7] was inactive. For the same compound, the outcome was “inactive” in [8]; “inactive” in assay [9]; “inactive” in [10]; “inactive” in [11]; “inactive” in assay [12]; “inactive” with TIMP1, TIMP1 (gene 7076). Further, the compound was classed as inactive in [13], in [14], in [15], in assay [16], in assay [17] and in assay [18]. Also, in assay [4], the AC50 is 22 µM (active).
Take `O=C(O)c1cc(Oc2ccc(C(F)(F)F)cc2Cl)ccc1[N+](=O)[O-]`: the outcome in [1], in assay [3], in [5], in assay [6], in assay [7] and in [8] was inactive. Besides, the outcome was “inactive” in assay [9]; “inactive” in assay [11]; “inactive” in [12]; “inactive” with TIMP1, TIMP1 (gene 7076); “inactive” in assay [13]; “inactive” in [14]. Moreover, the compound was classed as inactive in [16], in assay [17] and in assay [18]. Further, the AC50 in assay [4] is 42.1 µM (active); in assay [10], 50 µM (active); in assay [15] it was 22.7 µM (active).
Consider `S=C1NCCN1`, for which the outcome in assay [1], in [2], in [3], in assay [4], in assay [5] and in assay [6] was inactive. Besides, the outcome in assay [7] is “inactive”; in [8], “inactive”; in assay [10] it was “inactive”; in [11] it was “inactive”; in assay [12], “inactive”; with TIMP1, TIMP1 (gene 7076) it was “inactive”. For the same compound, the compound was called inactive in assay [13], in [14], in [15], in [16], in assay [17] and in assay [18]. The AC50 in [9] is 240 nM (active).
